Assay outcomes from PubChem BioAssay.
Most compounds without a hit are left out; they make up all but 4.1% or so of the library.
MEKK3 PB1 HTS: modulators (inhibitors or enhancers) of MEK5 binding to human MEKK3 PB1 domain; bead-based flow cytometry, Alexa488-MEK5 binding to MEKK3; actives lie on both sides; 0 = blocked by unlabeled MEK5, 100 = vehicle; Q99759; actives 1.4% (n = 290,000); binding response (% of control), % at 10 µM;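 active = binding response more than 3 SD above or below the average of its plate-row segment, actives on both sides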;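 note: Alexa488 bead fluorescence after subtracting the streptavidin-only scavenger bead signal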
MEKK2 mut-MEK5: signal of MEK5 binding to mutant human MEKK2 PB1 domain. actives 0.35% (n = 290,000). bead flow cytometry, Alexa488-MEK5 binding to MEKK2 mutant. AID 1530. percent response, % at 10 µM; in the data active = percent response above about 24%, passing the limit was not always enough
CHT allo act: human CHT allosteric activation; Q9GZV3; CHT-expressing cells, membrane potential dye, choline EC20; stronger effect = higher value; LV-AA mutant CHT in HEK293 cells; B-score at 10 µM; actives 0.49% (n = 310,000); AID 488977;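 active = initial fluorescence not abnormally high and integrated response B-score, plate-corrected, over 3 SD above library mean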
Target sequence (Q9GZV3 whole entry, looked up): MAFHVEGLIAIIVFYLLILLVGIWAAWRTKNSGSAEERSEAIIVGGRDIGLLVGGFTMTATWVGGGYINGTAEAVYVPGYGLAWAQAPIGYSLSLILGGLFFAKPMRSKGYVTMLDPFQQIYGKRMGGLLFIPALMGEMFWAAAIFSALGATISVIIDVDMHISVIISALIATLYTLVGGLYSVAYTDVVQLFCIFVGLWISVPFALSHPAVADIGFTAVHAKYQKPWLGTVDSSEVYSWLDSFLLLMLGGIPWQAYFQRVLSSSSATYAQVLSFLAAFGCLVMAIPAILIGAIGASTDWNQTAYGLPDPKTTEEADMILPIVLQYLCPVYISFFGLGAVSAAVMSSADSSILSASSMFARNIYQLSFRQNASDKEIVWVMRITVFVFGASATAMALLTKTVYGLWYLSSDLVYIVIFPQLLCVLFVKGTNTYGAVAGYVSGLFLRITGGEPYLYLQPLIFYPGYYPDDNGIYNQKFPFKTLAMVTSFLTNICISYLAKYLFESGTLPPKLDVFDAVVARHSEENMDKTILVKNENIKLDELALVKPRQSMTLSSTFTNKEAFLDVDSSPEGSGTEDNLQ
SUMO Mot1 rescue: inhibitors of SUMOylation pathway: yeast Mot1-301 growth rescue; AID 2716; S. cerevisiae Mot1-301 growth rescue, ATP luminescence, 38.5C; percent above DMSO median, 100 means doubled; growth rescue, % at 18.8 µM; actives 1% (n = 320,000);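 active = every valid replicate shows activation above 250% relative to neutral control wells; inactive = the rest, any valid replicate at or below 250%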
CHT inh: human CHT choline transport inhibition. B-score at 10 µM. Q9GZV3. CHT-expressing cells, membrane potential dye, choline response; stronger effect = lower value. actives 0.86% (n = 310,000);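 active = B-score over 3 SD under the library average, and starting fluorescence ratio not unusually high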;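 note: choline stimulus applied at its EC90 after an EC20 pre-addition; B-score computed on integrated fluorescence ratio after choline addition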
MEKK2 WT-MEK5: raises or lowers MEK5 binding to wildtype human MEKK2 PB1 domain; bead flow cytometry, Alexa488-MEK5 binding to MEKK2 WT; actives lie on both sides; binding response (% of control), % at 10 µM; actives 1.1% (n = 290,000); AID 1531; in the data active = binding response below about 67% or above about 130%
CHT act confirm: human CHT activation, confirmatory screen | activation, % at 10 µM | actives 91% (n = 2,500) | CHT-expressing cells, membrane potential dye fluorescence (FDSS); % of choline EC20–EC90 response window; HEK293 expressing CHT LV-AA mutant; choline added at its EC20 | shares compounds with CHT allo act;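 active = primary screen active, with duplicate mean activation above negative control mean plus 3 SD, cut at about 11% in these data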
HEK293 MP dye: activity in parental HEK293 cells lacking CHT; shares compounds with CHT allo act; membrane potential dye fluorescence (FDSS); measured after EC20 choline addition; ratio readout change at 10 µM, hits read low; actives 62% (n = 2,500); AID 623908;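 active = duplicate-averaged ratio beyond 3 SD from buffer wells, up or down, though filed actives are nearly all decreases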
A number is an active result; 0 = inactive; - = not tested or not shown.

SMILES	MEKK3 PB1 HTS	MEKK2 mut-MEK5	CHT allo act	SUMO Mot1 rescue	CHT inh	MEKK2 WT-MEK5	CHT act confirm	HEK293 MP dye
Cc1cc(N2CCN(C(=O)Nc3ccc(F)cc3F)CC2)c2ccccc2n1	0	0	6.57	0	0	0	53.0	-70.6
CCCn1c(C)cc(=O)c2cc(NC(=O)c3cnccn3)ccc21	0	0	0	0	0	0	41	-80
CC[n+]1c(C)sc2c3ccsc3ccc21	0	0	10	0	0	0	48	-50
Cc1nnsc1S(=O)c1ccccc1Cl (configuration not stated)	0	0	0	0	0	0	-	-
COc1ccccc1OCC(=O)NC1CCCCCCC1	-	-	-	0	-	-	-	-
CN1CCN(NC(=S)Nc2ccc(OC(F)F)cc2)CC1	0	0	0	0	0	0	-	-
Cc1ccccc1C(=O)OC1OC(=O)C(Cl)=C1N1CCOCC1 (configuration not stated)	0	0	0	0	0	0	-	-
COc1ccc(S(=O)(=O)N2CCCC(C(=O)N3CCCC3)C2)cc1OC (configuration not stated)	-	-	0	0	0	-	-	-
Nc1c2c(nc3c1CCC3)CCCC2	0	0	12	0	0	0	44	-70
CCOC(=O)C1CCN(Cc2cccc(Oc3ccccc3)c2)CC1	0	0	0	0	0	0	-	-
COc1ccc([N+](=O)[O-])cc1N(CC(O)CN(CC(C)C)CC(C)C)S(=O)(=O)c1ccccc1 (configuration not stated)	0	0	12.5	0	0	0	42.1	0
Cc1cc(C)n2nc(C(=O)Nc3cccnc3)nc2n1	0	0	8.7	0	0	0	47	-48
Cc1sc2nc(CN3CCCC3)nc(Cl)c2c1C	0	0	0	0	0	0	52.1	0
Cc1ccccc1/C=C/C1=NCCN1	-	-	7.2	0	0	-	40	-38
CC(C)(C)NC(=O)NC(=O)C[n+]1ccc(Cc2ccc([N+](=O)[O-])cc2)cc1	0	0	0	0	0	0	-	-
COc1cccc(C(=O)Nc2cc([N+](=O)[O-])ccc2N2CCN(C)CC2)c1	0	0	9.69	0	0	0	48.8	-82.3
COc1ccc2c(c1)sc(N)[n+]2Cc1cc(C)cc2cccnc12	0	0	9.6	0	0	0	54	-38
Cc1cc(=O)n2nc(-c3ccccc3)sc2c1C#N	0	0	6.43	0	0	0	28.7	-26.5
Cc1cc(C)c(C#N)c(SCc2ccc(C#N)cc2)n1	0	0	0	0	0	0	-	-
Cc1ccc2c(CSc3nc4ccccc4c(=O)n3CCCO)cc(=O)oc2c1C	0	0	6.87	0	0	0	14.7	0
Cc1cc(NC(=O)c2ccc3c(c2)C(=O)N(Cc2cccnc2)C3=O)no1	0	0	0	-	0	0	25.6	-27.4
O=C(NCCNC(=O)c1ccc(Br)o1)c1cccnc1	0	0	0	0	0	0	-	-
Cc1nn(S(=O)(=O)c2ccccc2)c(C)c1Sc1ccc([N+](=O)[O-])cc1	0	0	8	0	0	0	29	0
Cc1cc2ncn(CC3CC3(Cl)Cl)c2cc1C (configuration not stated)	0	0	0	0	0	0	-	-
CCOc1cc2c(C#N)c(N3CCNCC3)nc(N)c2c(N)n1	0	0	6.5	0	0	0	45	-53
Oc1ccccc1C(=S)N1CCN(C(=S)c2ccccc2O)CC1	0	0	0	0	0	0	-	-
COc1ccccc1CNC(=O)CN1C(=O)COc2ccc(S(=O)(=O)N3CCCCC3)cc21	0	0	0	0	0	0	-	-
O=c1[nH]cccc1-c1nc2ccccc2[nH]1	0	0	0	0	0	0	34	-30
